Assay results as given in publication PMC4336329 (PLoS ONE, 2015).
About 14,000 (4.5%) of roughly 310,000 compounds showed an effect of 50% or more. Effects have a minus sign here. This excerpt belongs to a sample that is enriched for strong results.

target: human ether-à-go-go-related gene (hERG) potassium channel (human, UniProt Q12809); assay: primary screen, population patch clamp on CHO cells stably expressing hERG; higher = less effect of the substance
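Note: peak tail current of the secondary pulse compared with the same well before compound.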

human ether-à-go-go-related gene (hERG) potassium channel, sequence (Q12809 whole entry, looked up): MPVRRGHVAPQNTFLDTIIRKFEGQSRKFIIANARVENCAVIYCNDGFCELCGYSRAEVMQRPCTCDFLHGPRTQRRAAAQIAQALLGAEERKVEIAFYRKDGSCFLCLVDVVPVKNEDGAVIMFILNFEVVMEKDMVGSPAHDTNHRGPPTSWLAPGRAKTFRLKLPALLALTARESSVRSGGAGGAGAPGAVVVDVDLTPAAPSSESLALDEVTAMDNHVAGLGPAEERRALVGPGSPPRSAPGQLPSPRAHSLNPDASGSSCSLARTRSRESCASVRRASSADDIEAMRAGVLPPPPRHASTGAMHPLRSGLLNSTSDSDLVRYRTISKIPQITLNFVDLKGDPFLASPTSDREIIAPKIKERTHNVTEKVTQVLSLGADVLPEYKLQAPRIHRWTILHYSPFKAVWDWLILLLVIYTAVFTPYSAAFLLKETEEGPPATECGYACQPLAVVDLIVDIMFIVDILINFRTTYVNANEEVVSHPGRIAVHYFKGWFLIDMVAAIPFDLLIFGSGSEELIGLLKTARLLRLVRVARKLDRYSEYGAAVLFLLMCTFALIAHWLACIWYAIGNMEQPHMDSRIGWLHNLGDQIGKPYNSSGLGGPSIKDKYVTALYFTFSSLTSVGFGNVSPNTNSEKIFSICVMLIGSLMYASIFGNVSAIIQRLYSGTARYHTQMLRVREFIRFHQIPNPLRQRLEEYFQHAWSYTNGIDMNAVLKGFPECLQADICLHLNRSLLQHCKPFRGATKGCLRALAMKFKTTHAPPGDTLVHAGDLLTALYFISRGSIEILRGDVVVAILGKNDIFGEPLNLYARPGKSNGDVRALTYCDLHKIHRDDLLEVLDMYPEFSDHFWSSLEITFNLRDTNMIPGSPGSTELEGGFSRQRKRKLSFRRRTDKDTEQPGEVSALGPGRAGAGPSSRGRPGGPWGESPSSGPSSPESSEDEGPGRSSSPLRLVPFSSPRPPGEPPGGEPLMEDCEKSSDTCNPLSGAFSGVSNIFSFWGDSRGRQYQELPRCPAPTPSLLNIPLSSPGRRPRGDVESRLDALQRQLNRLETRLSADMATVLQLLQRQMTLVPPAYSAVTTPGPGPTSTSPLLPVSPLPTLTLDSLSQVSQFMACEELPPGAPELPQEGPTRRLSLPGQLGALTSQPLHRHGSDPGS

| SMILES | hERG current change (%, negative = inhibition) at 10uM [%] |
| --- | --- |
| CCn1c(SCc2cccc(F)c2)nnc1-c1ccncc1 | -8.82 |
| C=CCn1c(SCC(=O)O)nnc1-c1cccc(Cl)c1 | 4.71 |
| Cl.O=C(c1ccc(F)cc1)C(CN1CCOCC1)c1ccccc1 (centres unmarked) | -12.3 |
| CCn1ncc(/C=N\NC(=O)c2cc(-c3ccc(C)cc3C)nc3ccccc23)c1C | -8.84 |
| CCC(C(=O)OC(C)C(=O)Nc1ccc(Cl)cn1)c1ccccc1 (centres unmarked) | 0.842 |
| Cc1sc[n+](CC(=O)c2ccc(Br)cc2)c1C.[Br-] | -12.7 |
| CC(C)CCn1c(=O)c2sccc2n2c(CCCC(=O)N3CCN(c4ccccn4)CC3)nnc12 | -65 |
| O=C(CCCCl)NC1=NN(c2ccccc2)C(=O)C1 | -4.99 |
| O=C(Nc1cccc(S(=O)(=O)N2CCCC2)c1)c1ccc2c(=O)n3c(nc2c1)CCCCC3 | -57.1 |
| CCn1c(SCC(=O)Nc2cccc(NC(=O)c3ccco3)c2)nnc1-c1cccs1 | -79.8 |
| N#CCCn1cc(C(=O)Nc2ccc(F)cc2)c(-c2ccc([N+](=O)[O-])cc2)n1 | -57.1 |
| COc1ccc(C(=O)NC(=S)SCC(=O)O)cc1 | 21.8 |
| O=C(O)CCC1=C2c3ccccc3CCN2C(=O)CC1 | 9.77 |
| Br.CCCCCCCCCCn1ccc(=N)cc1 | -72.9 |
| Cc1ccc(CN2C(=O)C(C)Nc3ncnc(N4CCN(c5ccccn5)CC4)c32)cc1.O=C(O)C(F)(F)F (centres unmarked) | -56.1 |
| c1cncc(-c2nc(-c3ccc4c(c3)OCCO4)cs2)c1 | -4.72 |
| CC(C)NC(=O)C1CCN(Cc2cnn(-c3ccccc3)c2-n2cccc2)CC1 | -8.99 |
| Cc1ccc(S(=O)(=O)NCc2ccc(C(=O)NCCCN3CCC(Cc4ccccc4)CC3)cc2)cc1 | -80.6 |
| C/C(=C\c1ccccc1F)C1Nc2cccc3cccc(c23)N1 | 13.1 |
| COCCn1nnnc1C(c1ccc(Cl)cc1)N1CCSCC1.Cl (centres unmarked) | -51.9 |
| CCN(CC)CCn1c(=S)[nH]c2cc(C(=O)NCc3ccccc3Cl)ccc2c1=O | -76.1 |

| SMILES | hERG current change (%, negative = inhibition) at 10uM [%] |
| --- | --- |
| O=C(Oc1ccnc2cc(Cl)ccc12)N1CCOCC1 | -1.74 |
| CCOC(=O)COn1c2c(c3c4no[n+]([O-])c4ccc31)CCCC2 | 3.89 |
| CN(CC(=O)Nc1ccccc1Cl)C(=O)Cn1cc(C(F)(F)F)cc(Cl)c1=O | -6.27 |
| CN1CCN(c2oc(-c3ccccc3Cl)nc2S(=O)(=O)c2ccccc2)CC1 | -47.9 |
| Nn1c(SCC(=O)N2CCN(S(=O)(=O)c3ccc(Cl)cc3)CC2)nnc1-c1cccs1 | -52.1 |
| CCN(CC)c1cc(C)c2cc(NC(=O)c3ccccc3OC)ccc2n1 | -18.6 |
| CCOC(=O)c1[nH]c(C)c(C(=O)N2CCN(c3ccccc3)CC2)c1C | -13.2 |
| O=S(=O)(c1ccc2c(c1)OCCO2)N1CCN(Cc2ccc3c(c2)OCO3)CC1 | 3.98 |
| O=C1[C@@H]2[C@H](C(=O)N1O)[C@H]1C=C[C@@H]2C1 | -5.3 |
| Cc1c(C(=O)N2CCN(CCc3ccccn3)CC2)oc2ccc(F)cc12 | -72.1 |
| CCn1c(SCC(=O)N/N=C/C=C\c2ccccc2[N+](=O)[O-])nnc1-c1ccccc1 | -67 |
| Cc1ccc(C(=O)N2CCN(c3ncccn3)CC2)o1 | 13.4 |
| Cc1cc(N2CCN(S(=O)(=O)c3ccc(Cl)cc3)CC2)c2ccccc2n1 | -77.8 |
| Fc1ccc(CN2CCCCCCC2)cc1F | -24 |
| CCC(Oc1cc(Cl)ccc1Cl)C(=O)N1CCC2(CC1)OCCO2 (centres unmarked) | 4.7 |
| CCCCNCc1nc2ccccc2c(=O)[nH]1.Cl | 5.81 |
| O=[N+]([O-])c1ccc(O)c(NC(=S)Nc2ccccc2)c1 | 23.9 |
| Br.CCc1ccc(OCC(=O)NN2Cc3ccccc3C2=N)cc1 | -38.8 |
| CN(C)CCCNc1ncnc2c1cnn2-c1ccccc1 | -22.8 |
| Cc1nn(-c2ccccc2)c(C)c1NC(=O)COC(=O)CCc1ccccc1 | -10.2 |
| CCOC(=O)N1CCN(C(=O)COc2cccc3c2CCN(CC)C3=O)CC1 | 6.35 |

| SMILES | hERG current change (%, negative = inhibition) at 10uM [%] |
| --- | --- |
| Cc1cccc(S(=O)(=O)c2c(N)n(/N=C/c3cccnc3)c3nc4ccccc4nc23)c1 | -4.67 |
| O=[N+]([O-])c1ccc(N2CCN(c3ccccc3)CC2)cc1 | 4.77 |
| CCCC(c1nnnn1Cc1cccs1)N1CCN(c2nc3ccccc3s2)CC1 (centres unmarked) | -22.4 |
| COc1ccccc1N1CCN(/N=C/c2ccc(C(=O)O)cc2)CC1 | 16.3 |
| CS(=O)(=O)c1ccc(Cl)c(NC(=O)COC(=O)c2cccc(S(=O)(=O)N3CCCC3)c2)c1 | -51.5 |
| CN(C)S(=O)(=O)c1cccc(C(=O)NCCNC(=O)c2cccc(S(=O)(=O)N(C)C)c2)c1 | 15.9 |
| COc1ccc(S(=O)(=O)N2CCOCC2)cc1NC(=O)c1ccc2c(c1)OCO2 | 12.6 |
| Oc1c(/C=C/C=C/C=Nc2ccccc2)sc(=S)n1Cc1ccccc1 | -5.14 |
| COc1ccc(C2(CNS(=O)(=O)c3ccccc3)CCOCC2)cc1 | -4.62 |
| CCc1ccc2oc(=O)cc(CN3CCCCC3C)c2c1.Cl (centres unmarked) | -16.7 |
| O=C(c1cccc(-n2cccc2)c1)N1CCN(S(=O)(=O)c2ccc(F)cc2)CC1 | -34.7 |
| CN(C)CCNC(C(=O)Nc1cccc(C(F)(F)F)c1)c1ccccc1.O=C(O)C(=O)O (centres unmarked) | -56.7 |
| CC(C)C(=O)N(Nc1nc2ccccc2s1)C(=O)C(C)C | -0.224 |
| CC(C)CCN1C(=O)c2ccc(C(=O)OCC(=O)N(C)C3CCS(=O)(=O)C3)cc2C1=O (centres unmarked) | -8.41 |
| COc1ccc(S(=O)(=O)NCC(c2cccnc2)N2CCN(C)CC2)cc1C (centres unmarked) | -62.9 |
| COc1ccccc1N1CCN(CC(O)COc2ccc3c(C)cc(=O)oc3c2)CC1 (centres unmarked) | -24.7 |
| O=C(Nc1ccc2c(c1)OCO2)C(c1ccccc1)N1CCN(C(=O)c2ccco2)CC1 (centres unmarked) | -33.2 |
| O=C(NCCCn1ccnc1)c1nn2c(C(F)(F)F)cc(-c3ccccc3)nc2c1Cl | -29.6 |
| Cc1ccc(N2CC(C(=O)Nc3ccccc3C(=O)NC3CCCCC3)CC2=O)cc1C (centres unmarked) | -17.9 |
| O=S(=O)(NCCCc1ccccc1)c1ccccc1 | 10.3 |
| COc1ccc(S(=O)(=O)NCC(c2cccnc2)N2CCN(C)CC2)cc1OC (centres unmarked) | 10.7 |

| SMILES | hERG current change (%, negative = inhibition) at 10uM [%] |
| --- | --- |
| COc1ccccc1N1CCN(S(=O)(=O)c2cn(C)nc2C)CC1 | -2.6 |
| CCCn1c(-c2cc(OC)c(OC)c(OC)c2)nc2nc3ccccc3nc21 | -37.5 |
| Cc1occc1-c1nnc(SCC(=O)Nc2nccs2)n1Cc1ccco1 | -75.4 |
| O=C(NCC1CCCO1)C(c1ccc(F)cc1)N(Cc1ccc(F)cc1)C(=O)Cn1nnc(-c2cccs2)n1 (centres unmarked) | -10.9 |
| CC(=O)N1C2CCCCC2S[C@H]2CCCCC21 (some centres unmarked) | 18.9 |
| CCOc1ccc(OCC)c(NC(=O)C2CCCN(C(=O)c3ccc(Cl)cc3)C2)c1 (centres unmarked) | -34 |
| CC#CC(=O)N1CCC(CCC(=O)N(C)Cc2ccccc2)CC1 | -7.72 |
| Cn1c(N)c(C(=O)COC(=O)c2ccc(Cl)c(S(=O)(=O)N3CCCC3)c2)c(=O)n(C)c1=O | -43.9 |
| C=CCN(c1ccccc1)S(=O)(=O)c1cccc(C(=O)NC2CCC(O)CC2)c1 (centres unmarked) | -7.48 |
| CCCCCn1c(CN2CCCCC2CC)nc2c1c(=O)n(C)c(=O)n2C (centres unmarked) | -44.7 |
| CCOC(=O)Cc1csc(NC(=O)c2cc(OC)cc(OC)c2)n1 | -10.6 |
| CCN(CCCNC(=O)c1cc2c(-c3cccc(OC)c3)nn(C)c2s1)Cc1ccccc1 | -68.1 |
| Fc1ccc(C2=CCN(C(c3cccs3)c3nnnn3CCc3ccccc3)CC2)cc1 (centres unmarked) | -0.341 |
| CCOCCCNCc1cc(Br)ccc1OCc1ccccc1 | -68.1 |
| Cc1nc2ccccc2c(=O)n1NC(=O)C1CC1 | 16.3 |
| COc1ccc2[nH]c(C)c(CCN3C(=O)OC(C)(C)C3(C)O)c2c1 (centres unmarked) | 9.02 |
| COc1ccc(NC(=S)N(CCCN2CCCC(C)C2)Cc2cccs2)cc1 (centres unmarked) | -68.9 |
| CCC(=O)N1CCN(c2ccc(Cl)cc2NC(=O)c2ccc3c(c2)OCCO3)CC1 | -37.2 |
| Cc1nnc(SCC(=O)Nc2cc(C(C)(C)C)nn2-c2ccccc2)s1 | -12.9 |
| CCOC(=O)C1(Cc2ccccc2)CCN(Cc2cccc(OC)c2O)CC1 | -69.6 |
